Compound activity as filed in PubChem.
CYP2C9 inh: human CYP2C9 inhibition; P11712; actives 20% (n = 96,000); AID 777; inhibition, % at 5 µM; CYP2C9 Supersomes, luciferin-H conversion, luminescence;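 active = blocking of liver enzyme CYP2C9 beyond about 50% at 5 µM, limit read from the data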
Target sequence (P11712 whole entry, looked up): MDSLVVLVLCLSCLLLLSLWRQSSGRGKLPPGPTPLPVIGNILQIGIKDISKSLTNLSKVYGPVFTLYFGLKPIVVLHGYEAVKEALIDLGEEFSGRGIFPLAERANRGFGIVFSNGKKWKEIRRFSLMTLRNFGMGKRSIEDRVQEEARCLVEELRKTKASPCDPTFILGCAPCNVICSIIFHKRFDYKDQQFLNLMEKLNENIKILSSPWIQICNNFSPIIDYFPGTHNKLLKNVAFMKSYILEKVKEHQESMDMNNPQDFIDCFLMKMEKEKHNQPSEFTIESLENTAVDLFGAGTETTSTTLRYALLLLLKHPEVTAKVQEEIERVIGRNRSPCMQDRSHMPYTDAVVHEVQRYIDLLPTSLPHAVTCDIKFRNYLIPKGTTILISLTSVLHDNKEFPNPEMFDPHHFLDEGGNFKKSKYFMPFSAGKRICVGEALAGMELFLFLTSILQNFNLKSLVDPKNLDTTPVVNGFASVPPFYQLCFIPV
CYP2C9 act: increases human cytochrome P450 2C9 activity | P11712 | recombinant CYP2C9, luciferin-H conversion, luminescence; active compounds read high; factor 1 = untreated enzyme, 0 = blocked | activation factor at 5 µM | actives 1.4% (n = 96,000) | AID 1024;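 active = activation factor of 2 or more for CYP2C9 at a 5 µM dose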;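 also: 0 = sulfaphenazole-blocked wells and 1 = vehicle-only wells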
Cav3 T inh: inhibitors of human Cav3.2 T-type calcium channel; actives 4% (n = 100,000); Cav3.2-expressing cells, Fluo-4 calcium fluorescence FDSS; active compounds read low; O95180; B-score at 10 µM; AID 449739;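 active = single-dose well whose peak fluorescence ratio is a statistical outlier from its plate by either plate-standardised score or position-corrected B-score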
CYP2C19 act: activators of human cytochrome P450 2C19. P33261. activation factor at 5 µM. 96,000 tested, under 10 active. recombinant CYP2C19, luciferin-H EGE luminescence; active compounds read high; 0 = fully inhibited enzyme, 1 = untreated enzyme;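 active = activation factor of at least 2 at 5 µM in the primary screen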;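 also: 0 = wells with 2.5 mM tranylcypromine and 1 = vehicle-only wells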
CYP2C19 inhib: human CYP2C19 inhibition; actives 21% (n = 96,000); inhibition, % at 5 µM; CYP2C19 Supersomes, luciferin-H EGE luminescence, 30 min; P33261;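 active = CYP2C19 inhibition above a set limit at 5 µM in the primary screen, cut at about 50% in these data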;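 also: plate controls were negative control wells for no effect and 2.5 mM tranylcypromine positive control for full effect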
Starred values were filed as active, the others as inactive. Most compounds without a hit are left out; they make up all but 27% or so of the library.

For CC(CO)Nc1nc(SCc2ccccc2)nc2sc3c(c12)CCC3 (stereo not drawn) the results were CYP2C9 inh 56.5*, CYP2C9 act 0.4, Cav3 T inh -1.63, CYP2C19 act 0.8 and CYP2C19 inhib 23.8.
For CN(C)S(=O)(=O)c1cccc(-c2nnc(SCc3cc(Cl)cc4c3OCOC4)n2N)c1 the results were CYP2C9 inh 81.8*, CYP2C9 act 0.2, Cav3 T inh -0.567, CYP2C19 act 0.6 and CYP2C19 inhib 43.0.
`O=[n+]1c2c(n([O-])c3cc(F)c(F)cc31)CCCC2` gave CYP2C9 inh -16.2, CYP2C9 act 1.2, Cav3 T inh 0.388, CYP2C19 act 1.2 and CYP2C19 inhib -21.7.
`COC(=O)CSc1nc2cc(C)ccc2cc1C#N` gave CYP2C9 inh 3.6, CYP2C9 act 1, Cav3 T inh 1.15, CYP2C19 act 1.1 and CYP2C19 inhib -7.5.
`O=C(c1cc2nc(-c3ccco3)cc(C(F)(F)F)n2n1)N1CCCc2ccccc21` gave CYP2C9 inh -8.5, CYP2C9 act 1.1, Cav3 T inh -0.013, CYP2C19 act 1 and CYP2C19 inhib -0.2.
`O=C(C(Cc1ccccc1)n1cccc1)N1CCN(c2ccccc2)CC1` (stereo not drawn) gave CYP2C9 inh 43.1, CYP2C9 act 0.6, Cav3 T inh -4.57, CYP2C19 act 0.1 and CYP2C19 inhib 94.8*.
For Cn1nnnc1SCCNS(=O)(=O)c1ccccc1 the results were CYP2C9 inh -3.5, CYP2C9 act 1, Cav3 T inh 0.2, CYP2C19 act 0.2 and CYP2C19 inhib 78.2*.
For Cc1c(C(=O)OCCOC(C)C)[nH]c2c1C(=O)CC(c1ccco1)C2 (stereo not drawn) the results were CYP2C9 inh 75.0*, CYP2C9 act 0.3, Cav3 T inh -1.98, CYP2C19 act 0.6 and CYP2C19 inhib 41.3.
`CCn1c(SCC(=O)NCc2ccco2)nc2cccnc21` gave CYP2C9 inh -30.9, CYP2C9 act 1.3, Cav3 T inh 0.349, CYP2C19 act 0.9 and CYP2C19 inhib 7.1.
`Clc1ccc(-n2nnc(-c3cccnc3Cl)n2)cc1Cl` gave Cav3 T inh -0.592.
`COc1cc(/C=C/C(=O)CC(=O)/C=C/c2ccc(O)c(OC)c2)ccc1O` gave Cav3 T inh -4.21*.
`O=C(CNC(=O)Cn1ccc2ccccc2c1=O)NCCCN1CCCCCC1` gave CYP2C9 inh -16.8, CYP2C9 act 1.2, Cav3 T inh -0.0878, CYP2C19 act 1.2 and CYP2C19 inhib -16.6.
For Cc1ccc(S(=O)(=O)NNc2nc3ccccc3nc2C(F)(F)F)cc1 the results were CYP2C9 inh 50.4*, CYP2C9 act 0.5, Cav3 T inh -3.43*, CYP2C19 act 0.3 and CYP2C19 inhib 66.6*.
For COc1cccc(NC(=O)CSc2nnc(-c3cc(-c4ccccn4)nc4ccccc34)o2)c1 the results were CYP2C9 inh 18.4, CYP2C9 act 0.8, Cav3 T inh 0.702, CYP2C19 act 0.9 and CYP2C19 inhib 6.9.
For Cc1cc(C)nc(SCC(=O)Nc2ccc(Br)cn2)n1 the results were CYP2C9 inh 16.0, CYP2C9 act 0.8, Cav3 T inh -0.984, CYP2C19 act 0.2 and CYP2C19 inhib 81.2*.
`O=S(=O)(N1CCCCC1)n1c(Cc2ccccc2)nc2ccccc21` gave CYP2C9 inh 68.4*, CYP2C9 act 0.3, Cav3 T inh -2.51, CYP2C19 act 0.1 and CYP2C19 inhib 85.3*.
`Cc1ccc(C2CC(C(F)F)n3ncc(C(=O)Nc4c(C)nn(Cc5c(F)cccc5Cl)c4C)c3N2)cc1` (stereo not drawn) gave Cav3 T inh -3.03.
For CC(CCc1ccccc1)NC(=O)c1cccs1 (stereo not drawn) the results were CYP2C9 inh 72.5*, CYP2C9 act 0.3, Cav3 T inh 0.16, CYP2C19 act 0.4 and CYP2C19 inhib 56.7*.
Cc1cccc(Cn2c(SCC(=O)Nc3ccccc3)nc3c2c(=O)[nH]c(=O)n3C)c1 was read as CYP2C9 inh 47.2, CYP2C9 act 0.5, Cav3 T inh -1.29, CYP2C19 act 0.3 and CYP2C19 inhib 69.6*.
For Nc1ccccc1-c1nnn(CC(=O)N2CCCc3ccccc32)n1 the results were Cav3 T inh -2.12.
